Test [1] in a line: ATG_E_Box_CIS: Attagene CIS-FACTORIAL HepG2 Assay for human Enhancer Box (E-box) (AID 2282936). The settings on record: HepG2 E-box cis-reporter transcription, actives raise or lower the signal. In a few lines: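 E-box-driven reporter transcripts measured in transiently transfected HepG2 after 24 h exposure: RNA reverse-transcribed, PCR-amplified, fluorescently labelled, digested and resolved by capillary electrophoresis. Gain or loss relative to DMSO.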

A short description of test [2]: ATG_M_61_CIS: Attagene CIS-FACTORIAL HepG2 Assay for M61 Transcription Factor (Internal Marker) (AID 2282937). The settings on record: HepG2 Attagene CIS-FACTORIAL M61 internal marker reporter; actives raise or lower the signal. In a few lines:
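Fluorescence from labelled cDNA fragments, separated by capillary electrophoresis, quantifies reporter induction. HepG2 cells bearing transiently transfected cis-promoter MRTUs were incubated with test chemical for 24 h; DMSO defined baseline for gain/loss fitting.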

Test [3] in a line: ATG_EGR_CIS: Attagene CIS-FACTORIAL HepG2 Assay for human Early Growth Response 1 (EGR1) (AID 2282938). The settings on record: HepG2 Attagene CIS-FACTORIAL EGR reporter mRNA; actives raise or lower the signal. In a few lines: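 Cell-based multiplex transcription assay: HepG2 carrying transfected cis-element reporter units, 24 h chemical treatment. Fluorescence from capillary electrophoresis of RT-PCR products gives mRNA levels; fitting is bidirectional relative to DMSO.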

The nature of test [4]: ATG_M_19_CIS: Attagene CIS-FACTORIAL HepG2 Assay for M19 Transcription Factor (Internal Marker) (AID 2282939). The settings on record: HepG2 Attagene CIS-FACTORIAL M19 internal marker reporter; actives raise or lower the signal. In a few lines:
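HepG2 cells transiently transfected with cis-regulated multiplexed reporter units, dosed 24 h. Reporter mRNA quantified by RT-PCR and capillary electrophoresis; internal background marker fitted bidirectionally versus DMSO.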

The nature of test [5]: ATG_ERE_CIS: Attagene CIS-FACTORIAL HepG2 Assay for Estrogen Response Element (ERE) (AID 2282940). The settings on record: HepG2 ERE cis-reporter, Attagene RNA transcript; actives raise or lower the signal. In a few lines:
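HepG2 cells transiently transfected with multiplexed cis-element reporter units, measuring endogenous transcription factor activity; ERE reporter mRNA quantified after 24 h exposure by RT-PCR, fluorescent labelling, HpaI digestion and capillary electrophoresis. Bidirectional change versus DMSO.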

A short description of test [6]: ATG_Ets_CIS: Attagene CIS-FACTORIAL HepG2 Assay for human Erythroblast Transformation Specific (ETS) (AID 2282941). Particulars: HepG2 ETS cis-reporter transcription, actives raise or lower the signal. In a few lines:
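Bidirectional fit versus DMSO of reporter mRNA signal, detected by RT-PCR and capillary electrophoresis in HepG2 cells transiently transfected with cis-element reporters and dosed 24 h.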

Test [7] concerns the target Hepatocyte nuclear factor 3-beta (Homo sapiens) (UniProt Q9Y261). Kind of test: ATG_FoxA2_CIS: Attagene CIS-FACTORIAL HepG2 Assay for human Forkhead box A2 (FOXA2) (AID 2282942). The settings on record: HepG2 cis-reporter transcription factor activity, 24 h; actives raise or lower the signal. In a few lines: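 In transiently transfected human HepG2 cells, promoter-driven reporter mRNA levels after 24 h chemical exposure are determined via RT-PCR with capillary electrophoresis. DMSO serves as baseline for bidirectional fitting.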

A short description of test [8]: ATG_FoxO_CIS: Attagene CIS-FACTORIAL HepG2 Assay for human Forkhead box O (FoxO) (AID 2282943). Particulars: HepG2 Attagene cis-reporter, FoxO element, mRNA; actives raise or lower the signal. In a few lines: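 Endogenous transcription factor activity read from multiplexed cis-promoter reporter transcripts in transiently transfected HepG2, 24 h after dosing. Reporter RNA measured via RT-PCR plus capillary electrophoresis of FAM-labeled products; gain or loss relative to DMSO.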

Test [9] in a line: ATG_GATA_CIS: Attagene CIS-FACTORIAL HepG2 Assay for human GATA Binding Protein (AID 2282944). The settings on record: HepG2 GATA cis-element reporter, Attagene multiplex mRNA; actives raise or lower the signal. In a few lines: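 HepG2 cells transiently transfected with multiplexed cis-element reporter units measure endogenous GATA activity; after 24 h compound exposure, reporter mRNA quantified by RT-PCR and capillary electrophoresis. Changes fitted in both directions vs DMSO.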

Test [10] can be described thus: ATG_GLI_CIS: Attagene CIS-FACTORIAL HepG2 Assay for human Zinc Finger Protein GLI1 (AID 2282945). Particulars: HepG2, Attagene cis-factorial reporter mRNA, GLI element; actives raise or lower the signal. In a few lines: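 Bidirectional curve fits relative to DMSO, using reporter mRNA levels from RT-PCR plus capillary electrophoresis. Cells were HepG2 transiently carrying cis-regulated reporter constructs, harvested 24 h after dosing.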

For test [11], the target named is Bile acid receptor (Homo sapiens) (UniProt Q96RI1). Nature of the test: ATG_IR1_CIS: Attagene CIS-FACTORIAL HepG2 Assay for human Nuclear Receptor Subfamily 1 Group H Member 4 (NR1H4), IR1 submotif (AID 2282946). Particulars: IR1 reporter transcription, actives raise or lower the signal. In a few lines:
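HepG2 cells transiently transfected with multiplexed cis-element reporter units read endogenous transcription factor activity. After 24 h compound exposure, reporter mRNA was quantified by RT-PCR, fluorescent labelling, HpaI digestion and capillary electrophoresis; bidirectional fitting versus DMSO baseline.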

The nature of test [12]: ATG_GRE_CIS: Attagene CIS-FACTORIAL HepG2 Assay for human Glucocorticoid Response Elements (GRE) (AID 2282947). Particulars: HepG2 GRE cis-reporter, Attagene multiplex mRNA; actives raise or lower the signal. In a few lines:
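Reporter transcripts read by RT-PCR with capillary electrophoresis fluorescence after a 24 h chemical exposure of HepG2 cells transiently transfected with multiple cis-element reporter units. Gain or loss fitted against DMSO.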

Test [13] is described as follows: ATG_ISRE_CIS: Attagene CIS-FACTORIAL HepG2 Assay for human Interferon Regulatory Factor 1 (IRF1) binding to an Interferon-Stimulated Response Element (ISRE) (AID 2282948). The settings on record: HepG2 ISRE cis-reporter (Attagene), mRNA transcription readout; actives raise or lower the signal. In a few lines: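 Uses HepG2 liver cells transfected with cis-regulated reporters and measures mRNA 24 h post-dosing through RT-PCR, primer-extension labelling and capillary electrophoresis, with DMSO as negative control.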

Test [14] can be described thus: ATG_M_06_CIS: Attagene CIS-FACTORIAL HepG2 Assay for M06 Transcription Factor (Internal Marker) (AID 2282950). The settings on record: HepG2 Attagene CIS-FACTORIAL M06 internal marker reporter; actives raise or lower the signal. In a few lines: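 Internal background marker within multiplexed cis-reporter HepG2 system. Cells transiently transfected, dosed 24 h; reporter mRNA measured by RT-PCR, HpaI digestion and capillary electrophoresis. Bidirectional fit relative to DMSO.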

The target in test [15] is Hypoxia-inducible factor 1-alpha (Homo sapiens) (UniProt Q16665). Nature of the test: ATG_HIF1a_CIS: Attagene CIS-FACTORIAL HepG2 Assay for human Hypoxia Inducible Factor 1 (HIF1A) (AID 2282951). The settings on record: HepG2 Attagene cis-factorial HIF1a reporter transcription; actives raise or lower the signal. In a few lines: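 In this multiplexed cell assay, HepG2 cells bearing transfected cis reporters are dosed for 24 h and reporter mRNA is read by RT-PCR plus capillary electrophoresis; signal increases and decreases are both scored against DMSO.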

Test [16] concerns the target Hepatocyte nuclear factor 6 (Homo sapiens) (UniProt Q9UBC0). Kind of test: ATG_HNF6_CIS: Attagene CIS-FACTORIAL HepG2 Assay for human Hepatocyte Nuclear Factor 6 (HNF6) (AID 2282952). Particulars: HepG2 Attagene cis-factorial HNF6 reporter transcription; actives raise or lower the signal. In a few lines: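 Endogenous factor activity read in transiently transfected HepG2 via promoter-regulated reporter transcripts. RNA harvested 24 h post-dosing, reverse-transcribed, PCR-amplified, FAM-labelled, HpaI-digested and resolved by capillary electrophoresis; fitted in both directions against DMSO.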

A short description of test [17]: ATG_MRE_CIS: Attagene CIS-FACTORIAL HepG2 Assay for human Metal Responsive Element (MRE) (AID 2282954). The settings on record: HepG2 MRE cis-reporter transcription, Attagene multiplex; actives raise or lower the signal. In a few lines:
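Endogenous MRE-dependent transcription read as reporter mRNA in transiently transfected human HepG2 cells at 24 h. RNA reverse-transcribed, PCR-amplified, labelled and resolved by capillary electrophoresis; gain or loss relative to DMSO.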

Test [18] can be described thus: ATG_M_32_CIS: Attagene CIS-FACTORIAL HepG2 Assay for M32 Transcription Factor (Internal Marker) (AID 2282949).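 Further: background control marker of the multiplexed CIS panel rather than a real target.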 Particulars: HepG2 Attagene cis-factorial M32 reporter, mRNA; actives raise or lower the signal. In a few lines: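 HepG2 transfectants (cis-regulated reporter transcription units) dosed 24 h. Reporter mRNA by RT-PCR plus CE, analysed as gain or loss relative to DMSO.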

Test [19] concerns the target Heat shock factor protein 1 (Homo sapiens) (UniProt Q00613). Nature of the test: ATG_HSE_CIS: Attagene CIS-FACTORIAL HepG2 Assay for human Heat Shock Transcription Factor 1 (HSE) (AID 2282953). Particulars: HepG2 HSE cis-reporter, Attagene RNA transcription; actives raise or lower the signal. In a few lines:
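HepG2 cells transfected with cis-promoter reporter units sensing endogenous transcription factor activity; reporter mRNA quantified 24 h post-dose by RT-PCR and capillary electrophoresis of 6-FAM-labelled products. Bidirectional fitting against DMSO.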

Calls of active or inactive are those of the source. How the source made its calls: active means hit-call score of the fitted dose curve at least 0.9, where 1 is the maximum; inactive means score below 0.9.

Hepatocyte nuclear factor 3-beta (Homo sapiens), sequence (Q9Y261 whole entry, looked up): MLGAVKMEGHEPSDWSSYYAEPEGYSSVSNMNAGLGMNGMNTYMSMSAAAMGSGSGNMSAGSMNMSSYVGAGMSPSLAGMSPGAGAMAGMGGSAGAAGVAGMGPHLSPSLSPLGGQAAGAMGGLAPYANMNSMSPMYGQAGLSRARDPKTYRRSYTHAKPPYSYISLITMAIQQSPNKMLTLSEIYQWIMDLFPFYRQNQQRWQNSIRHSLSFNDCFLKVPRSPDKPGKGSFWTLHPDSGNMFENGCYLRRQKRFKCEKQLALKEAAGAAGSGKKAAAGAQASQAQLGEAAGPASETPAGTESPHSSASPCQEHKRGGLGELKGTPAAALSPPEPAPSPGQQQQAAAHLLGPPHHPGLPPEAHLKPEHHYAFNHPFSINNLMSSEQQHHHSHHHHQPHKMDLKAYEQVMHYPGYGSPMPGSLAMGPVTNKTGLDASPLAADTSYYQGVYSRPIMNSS
Hypoxia-inducible factor 1-alpha (Homo sapiens), sequence (Q16665 whole entry, looked up): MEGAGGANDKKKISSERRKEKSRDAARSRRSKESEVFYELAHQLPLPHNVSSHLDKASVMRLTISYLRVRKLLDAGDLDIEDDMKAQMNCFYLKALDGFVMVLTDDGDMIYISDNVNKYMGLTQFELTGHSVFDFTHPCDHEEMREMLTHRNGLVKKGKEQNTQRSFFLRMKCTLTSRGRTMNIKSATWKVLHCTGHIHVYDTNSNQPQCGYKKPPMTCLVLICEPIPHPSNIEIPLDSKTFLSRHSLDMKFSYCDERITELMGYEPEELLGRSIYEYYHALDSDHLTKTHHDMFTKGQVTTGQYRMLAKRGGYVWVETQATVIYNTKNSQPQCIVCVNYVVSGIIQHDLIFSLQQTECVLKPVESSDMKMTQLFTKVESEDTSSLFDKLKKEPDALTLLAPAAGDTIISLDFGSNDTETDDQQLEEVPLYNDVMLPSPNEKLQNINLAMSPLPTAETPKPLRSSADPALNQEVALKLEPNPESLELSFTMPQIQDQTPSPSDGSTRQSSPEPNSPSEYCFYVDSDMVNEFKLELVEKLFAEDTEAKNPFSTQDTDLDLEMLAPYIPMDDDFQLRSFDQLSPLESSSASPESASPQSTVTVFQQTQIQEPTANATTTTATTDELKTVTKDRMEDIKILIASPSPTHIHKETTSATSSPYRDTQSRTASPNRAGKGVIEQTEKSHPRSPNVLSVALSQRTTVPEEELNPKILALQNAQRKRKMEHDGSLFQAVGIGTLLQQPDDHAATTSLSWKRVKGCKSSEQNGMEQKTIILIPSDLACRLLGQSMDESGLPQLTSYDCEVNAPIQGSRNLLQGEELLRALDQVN
Hepatocyte nuclear factor 6 (Homo sapiens), sequence (Q9UBC0 whole entry, looked up): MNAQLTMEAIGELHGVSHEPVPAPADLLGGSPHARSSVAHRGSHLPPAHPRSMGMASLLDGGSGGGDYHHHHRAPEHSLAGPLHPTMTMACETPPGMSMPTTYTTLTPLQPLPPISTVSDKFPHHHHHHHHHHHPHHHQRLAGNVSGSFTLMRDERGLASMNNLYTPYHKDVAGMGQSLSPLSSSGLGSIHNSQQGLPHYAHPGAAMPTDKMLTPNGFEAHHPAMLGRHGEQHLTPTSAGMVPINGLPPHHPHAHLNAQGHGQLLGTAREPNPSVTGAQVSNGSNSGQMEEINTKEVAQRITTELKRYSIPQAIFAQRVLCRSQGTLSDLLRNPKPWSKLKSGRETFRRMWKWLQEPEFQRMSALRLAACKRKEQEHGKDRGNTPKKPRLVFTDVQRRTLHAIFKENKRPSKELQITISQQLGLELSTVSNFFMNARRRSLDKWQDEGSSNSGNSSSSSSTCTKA
Bile acid receptor (Homo sapiens), sequence (Q96RI1 whole entry, looked up): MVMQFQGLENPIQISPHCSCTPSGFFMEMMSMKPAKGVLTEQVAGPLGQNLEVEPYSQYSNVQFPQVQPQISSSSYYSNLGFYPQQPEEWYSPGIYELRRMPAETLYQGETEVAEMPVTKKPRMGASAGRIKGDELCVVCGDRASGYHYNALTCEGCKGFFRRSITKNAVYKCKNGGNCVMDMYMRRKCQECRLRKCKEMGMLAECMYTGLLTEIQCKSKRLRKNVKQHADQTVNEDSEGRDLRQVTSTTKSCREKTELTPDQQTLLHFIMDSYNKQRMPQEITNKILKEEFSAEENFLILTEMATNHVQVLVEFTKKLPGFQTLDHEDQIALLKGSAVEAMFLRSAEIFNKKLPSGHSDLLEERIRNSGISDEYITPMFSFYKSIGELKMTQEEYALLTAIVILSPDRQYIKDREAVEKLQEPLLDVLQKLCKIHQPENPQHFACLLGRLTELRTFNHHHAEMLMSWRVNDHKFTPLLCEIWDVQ
Heat shock factor protein 1 (Homo sapiens), sequence (Q00613 whole entry, looked up): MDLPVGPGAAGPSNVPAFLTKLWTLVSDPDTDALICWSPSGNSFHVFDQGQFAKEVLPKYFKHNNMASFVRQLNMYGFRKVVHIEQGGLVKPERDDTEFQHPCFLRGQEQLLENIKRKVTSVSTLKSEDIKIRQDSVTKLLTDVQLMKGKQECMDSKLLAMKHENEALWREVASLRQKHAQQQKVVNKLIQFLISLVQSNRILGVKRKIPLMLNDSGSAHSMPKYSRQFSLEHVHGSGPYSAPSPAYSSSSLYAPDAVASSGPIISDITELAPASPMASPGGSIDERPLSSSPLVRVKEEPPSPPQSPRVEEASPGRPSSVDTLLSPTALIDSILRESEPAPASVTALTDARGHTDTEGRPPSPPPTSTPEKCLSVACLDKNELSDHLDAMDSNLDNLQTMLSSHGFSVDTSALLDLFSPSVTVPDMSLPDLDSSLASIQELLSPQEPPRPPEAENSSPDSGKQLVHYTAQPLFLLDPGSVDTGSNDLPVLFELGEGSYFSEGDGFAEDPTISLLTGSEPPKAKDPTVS

The term AC50 denotes the concentration at which the activity in the assay is half-maximal. Regarding `CCOP(=S)(OCC)SCSCC`, the outcome in test [1], in [2], in [3], in [4], in test [6] and in test [7] was inactive. Further, the result in test [8], in test [9], in [10], in [11], in [12] and in [13] was inactive. Also, the compound was called inactive in test [14], in [15] and in test [16]. The AC50 in test [5] is 14.9 µM (active); in [17] it was 151 µM (active).

`N#Cc1c(-c2ccc(Cl)cc2)[nH]c(C(F)(F)F)c1Br`: the outcome in test [1], in test [2], in test [3], in test [4], in test [5] and in [7] was inactive. In addition, the compound was classed as inactive in test [8], in [9], in [10], in test [11], in test [12] and in test [18]. The result in test [14], in test [15] and in test [16] was inactive. The AC50 in test [6] is 19.8 µM (active); in [13] it was 1 µM (active); in test [19] it was 47.3 µM (active); in test [17] it was 0.956 µM (active).

In the case of `c1ccc2c(c1)sc1ccccc12`, the outcome in [1], in [2], in [3], in test [4], in test [6] and in test [7] was inactive. Moreover, the call in test [8], in test [9], in test [10], in test [11], in test [12] and in test [13] was inactive. In addition, the compound was called inactive in test [18], in [14], in test [15], in [16] and in test [17]. Moreover, the AC50 in test [5] was 125 µM (active).

On to `O=C(O)C=CC(F)(C(F)(F)F)C(F)(F)F`, for which the result in test [1], in test [2], in test [3], in test [4], in test [5] and in test [6] was inactive. Also, the outcome in test [7], in [8], in test [9], in test [10], in test [11] and in [12] was inactive. Also, the outcome in [13], in test [18], in test [14], in [15], in test [16] and in test [19] was inactive. For the same compound, in test [17], the outcome was inactive.

With `Cc1ccc(O)cc1C`, the result in [1], in test [2], in test [3], in [4], in test [6] and in test [7] was inactive. Further, the result in test [8], in [9], in test [10], in test [13], in test [18] and in [14] was inactive. Further, the call in test [15] and in test [17] was inactive. Besides, the AC50 in [5] was 160 µM (active).

Take `Cc1cc(C)c(C(=O)P(=O)(c2ccccc2)c2ccccc2)c(C)c1`: the AC50 in [1] was 54.9 µM (active); in test [2] it was 60.7 µM (active); in test [3] it was 41.3 µM (active); in [4] it was 61.5 µM (active); in test [5] it was 8.69 µM (active); in test [9], 54.9 µM (active). Moreover, the AC50 was 60 µM (active) in test [10]; 12.8 µM (active) in test [11]; 57.7 µM (active) in [12]; 53.1 µM (active) in test [18]; 60.7 µM (active) in test [14]; 50.7 µM (active) in test [16]. Besides, the half-maximal activity concentration (AC50) in test [17] was 17.9 µM (active). The call in [6], in test [7], in [8], in test [13] and in test [15] was inactive.

`FC(F)(F)c1ccc(Cl)cc1`: the result in [1], in test [2], in test [3], in test [4], in test [5] and in test [6] was inactive. Further, the outcome in [7], in test [8], in test [9], in [10], in test [11] and in test [12] was inactive. The call in test [13], in test [18], in [14], in [15], in test [16] and in test [17] was inactive.

The values are drawn from PubChem BioAssay (EPA / NIEHS).
